Assay results from PubChem BioAssay AID603 (National Center for Advancing Translational Sciences (NCATS), 2007).
Among all 71,000 compounds or so, about 180 (0.25%) were called active. The full list was thinned out, with actives kept by preference. A number with no mark means an inactive call. Calls follow the shape of the dose curve; as a rule, active = well fitted curve in the direction sought with a large enough effect; inconclusive = small, poorly fitted or top-dose-only effect; inactive = flat fitted curve, though single readings scatter.

tested on: DNA polymerase III holoenzyme (E. coli); test: qHTS Assay for Inhibitors of DNA Polymerase III Holoenzyme System; details: reconstituted DNA polymerase III holoenzyme replication, biochemical; series mostly up to 57.1 µM; activity change, negative = inhibition: at the top concentration
Protocol: NIH Molecular Libraries Screening Centers Network [MLSCN]
NIH Chemical Genomics Center [NCGC]
Assay Provider: Charles McHenry, University of Colorado
E. coli DNA polymerase III holoenzyme complex was assayed for DNA production by fluorescent detection of the double-stranded DNA product with PicoGreen dye. The holoenzyme complex was reconstituted from the following purified protein components: DNA Polymerase III, beta subunit processivity factor, SSB single-stranded DNA binding protein, and Primase. Single-stranded, circular M13Gori was used as a substrate with dNTPs and NTPs also supplied to the substrate reagent. Compounds from the NCGC collection were incubated with the holoenzyme mixture for 15 min at room temperature to allow binding to occur, and then the reaction was started by the addition of substrate. After 30 min incubation at room temperature, PicoGreen solution containing EDTA was added to stop the reaction and to visualize the double-stranded DNA produced. Reaction progress was measured in a ViewLux CCD imager in fluorescence intensity mode by using 480 nm excitation and 540 nm emission filter set.
NCGC Assay Protocol Summary:
Buffer. 50 mM Hepes-KOH, pH 7.5, 5 % Glycerol, 0.02% NP40, 30 mM potassium;
glutamate, 1.5 mM Magnesium Acetate, 16 uM TCEP.
Buffer in columns 3 and 4 as negative control (no enzyme).
Substrate solution: 5 uM each dATP, dGTP, dCTP and TTP, 50 uM each GTP, CTP, UTP and 200 uM ATP, 1.4 nM M13gori (final concentrations).
Enzyme: 154 nM SSB, 2 nM Primase, 1 nM Beta, 0.35 nM Pol III (final concentrations).
PicoGreen/EDTA: 10 mM Tris-HCl, 10 mM EDTA, 5 uM PicoGreen (final concentrations).
Control titration: ChemBridge 5805060 (from 10 mM, then 1:2, in duplicate) was pin-transferred to upper half of column 2.
Three uL of holoenzyme mixture were dispensed to 1536-well Greiner black solid bottom plates. Compounds and controls (23 nL) were transferred via Kalypsys PinTool. The plates were incubated for 15 min at room temperature, and then 1 uL of substrate solution was added to start the reaction. After room temperature incubation for 35 minutes, 1 uL of PicoGreen solution was added to each well and the plates were read 480 nm excitation and 540 nm emission using ViewLux (Perkin-Elmer) High-throughput CCD imager and fluorescence protocol settings.
Keywords: NIH Roadmap, MLSCN, MLI, MLSMR, qHTS, NCGC, DNA Polymerase III, DNAPol3, DNAPoly3, DNA replication targets
% is scaled to controls: 0 for no effect and ±100 for the full control effect; potency is read from the fitted curve at half-maximal effect.

Row | SMILES | activity change, negative = inhibition | Potency
1 | O=C(Nc1ccn(Cc2ccc(F)cc2)n1)c1ccncc1 | 2.3% | 
2 | C/C(=C\c1ccco1)C1Nc2cccc3cccc(c23)N1 |  | 3.16 µM (active)
3 | CN1C(=O)CC(N2CCN(c3ccccn3)CC2)C1=O (configuration not stated) | 4.6% | 
4 | O=C(O)/C(=C/c1c(C(=O)O)[nH]c2cc(Cl)cc(Cl)c12)c1ccccc1 |  | 31.6 µM (active)
5 | COc1ccc(OCC(=O)N2CCN(C(=O)c3cccs3)CC2)cc1 | -3.6% | 
6 | COc1ccc2oc(=O)c(C(=O)O)cc2c1 | 0.4% | 
7 | C[N+]1(CCN=C=NC2CCCCC2)CCOCC1 | -1.6% [at 11.4 µM] | 
8 | O=C1c2ccccc2C(=O)N1CCCSc1ccccc1 | -7.1% [at 11.4 µM] | 
9 | CCc1nnc(NS(=O)(=O)c2ccc(NS(=O)(=O)c3ccccc3)cc2)s1 | -14.1% | 
10 | CS(=O)(=O)N1CCC2(CC1)CN(c1ccncc1)C2 | -4.4% | 
11 | CCOC(=O)C1Cn2c(nc3c(c2=O)C(C)(CC)Cc2ccccc2-3)S1 (configuration not stated) | 2.7% | 
12 | COCCCNC(=O)c1ccc(CNS(=O)(=O)c2ccc(NC(C)=O)cc2)cc1 | -6.1% | 
13 | O=C1N(Cc2ccc3c(c2)OCO3)c2ccccc2C1(O)c1c[nH]c2ccccc12 (configuration not stated) | 5.2% | 
14 | CS(=O)(=O)Nc1cccc(-c2cncnc2Nc2ccccc2)c1 | -2% | 
15 | CC(C)C[C@@H](CC(=O)N[C@@H](CCC(=O)O)CC(=O)O)NC(=O)[C@@H]1CCCC[C@H]1NC(=O)C[C@@H](NC(=O)C[C@H](Cc1c[nH]c2ccccc12)NC(=O)[C@@H]1CCCC[C@H]1N)C(C)C | 1.5% | 
16 | CN1CCCC(OC(=O)COc2ccc(Br)cc2)C1 (configuration not stated) | -3.3% | 
17 | COCCn1nnnc1C(c1ccccc1Cl)N1CCN(c2ccccc2OC)CC1 (configuration not stated) | -7.9% | 
18 | CC(Cc1ccccc1)C(=O)N(C)Cc1ccccc1 (configuration not stated) | 6.7% | 
19 | Oc1ccc(Cn2cc[nH]c2=S)cc1 | -0.6% | 
20 | Cc1c(C)c2c(c(C)c1O)CC[C@@](C)(CN1CCN(c3cc(N4CCCC4)nc(N4CCCC4)n3)CC1)O2 | 6.2% | 
21 | C[N+](C)(CCCCCC[N+](C)(C)CCCN1C(=O)c2cccc3cccc(c23)C1=O)CCCN1C(=O)c2cccc3cccc(c23)C1=O |  | 15.8 µM (active)
22 | O=C(NCCCCO)C(F)(F)C(F)(F)C(F)(F)C(=O)NCCCCO | -1.7% | 
23 | O=C1CN(C(=O)COC(=O)C2CC(=O)N(Cc3ccco3)C2)c2ccccc2N1 (configuration not stated) | -5.6% | 
24 | O=C(NCCCN1CCCCCC1)c1ccc(N2CCCC2=O)cc1 | -2.7% | 
25 | COc1ccc(C(=O)OCC(=O)c2ccc(C)c(S(=O)(=O)N3CCOCC3)c2)cc1OC | -0.2% | 
26 | NCCNCC1CCNCC1 | -9.7% [at 11.4 µM] | 

Row | SMILES | activity change, negative = inhibition | Potency
27 | COc1ccc2[nH]cc(CCNc3cc(-c4ccccc4CN(C)C)ncn3)c2c1 | -2.7% | 
28 | COc1ccc(S(=O)(=O)Nc2ccc3c(c2)OCO3)cc1Cl | -1.3% | 
29 | C[C@@H](C(=O)Nc1ccc2ccccc2c1)[C@@H]1C[C@@]1(C)[C@@H](NC(=O)c1cccnc1)c1ccccc1 | 2.5% | 
30 | CCCn1c(C)nc2c(NCCCCN(CC)CC)nc(C)nc21 | -1.5% | 
31 | O=S(=O)(/C=C/c1ccccc1)NCCc1ccccn1 | -1% | 
32 | CCOc1ccc(NC(=O)CCC(=O)n2nc(C)cc2C)cc1 | -2.9% | 
33 | CCOc1ccc(-c2nnc3ccc(SC)nn23)cc1 | -4.6% | 
34 | CCOC(=O)c1nnn(CC(=O)Nc2cccc(F)c2)c1C(=O)OCC | -1% | 
35 | CC(C)C[C@H](NC(=O)NCCc1ccc(Cl)cc1)C(=O)O | 0.4% | 
36 | O=C1c2cccc3cccc(c23)N1CN1CCN(c2ccccn2)CC1 | -6.4% | 
37 | C/C=C/C=C/C(=O)O | -6.6% | 
38 | COc1ccc(N2C(=O)c3cccc4cccc(c34)C2=O)nn1 | -4.7% | 
39 | Cc1ccccc1C(=O)O | 1.3% | 
40 | O=C1CC(c2ccccc2)C(=O)N1c1cccc(O)c1 (configuration not stated) | -3.8% | 
41 | OCCNCCCCOc1ccccc1F | -4.9% [at 11.4 µM] | 
42 | O=C(O)c1ccc(C(=O)c2ccccc2C(=O)O)cc1C(=O)O |  | 3.98 µM (active)
43 | N#CC1=C(N)Oc2cc(O)ccc2C1C1CCCCC1 (configuration not stated) | -6.4% | 
44 | c1ccc2nc(C3=NCCN3)cnc2c1 | -3.7% | 
45 | COCCNc1nc(-n2nc(C)cc2C)nc2sc3c(c12)CCCC3 | -2.3% | 
46 | CC(C)c1nnc(NC(=O)C2CCCN2S(=O)(=O)c2ccc(Cl)cc2)s1 (configuration not stated) | -2.6% | 
47 | COc1ccccc1NC(=O)C1=C(C)Nc2nnnn2C1c1cccc(Br)c1 (configuration not stated) | -0.8% | 
48 | CC(=O)N=c1ncn(CC(COC(C)=O)OC(C)=O)c2nc[nH]c12 (configuration not stated) | -5.5% | 
49 | COC(=O)C1(Cc2ccccc2)C=C2C(=C(C)C(=O)C2C)CN1 (configuration not stated) | -5.5% | 
50 | CC(C)C[C@@H](CC(=O)N[C@@H](CCC(=O)O)CC(=O)O)NC(=O)[C@@H]1CCCC[C@H]1NC(=O)C[C@@H](NC(=O)C[C@H](CO)NC(=O)[C@@H]1CCCC[C@H]1N)C(C)C | -7.3% | 
51 | CN(C)CCCn1c2ccccc2c2cnccc21 | -9.9% [at 11.4 µM] | 
52 | CC1(C)S[C@@H]2[C@@H](NC(=O)[C@@H](N)c3ccccc3)C(=O)N2[C@H]1C(=O)O | -5.3% | 
